# Values joined by “and” are separate entries in the source; they are usually repeats but may differ in a detail not shown here. Identical values can stand only once. Results filed as inconclusive are left out. Active and inactive are the calls of the source. Unless noted, how the calls were made is not given here.
# What was measured:
# [1] = qHTS Assay for Identifying Gametocytocidal Compounds (AID 743244; active means well fitted curve in the direction sought with a large enough effect; an effect the other way counts as inactive or inconclusive; further: potency means the concentration at half of the fitted maximal effect;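 on max response: on the % scale 0 is the no-effect control and ±100 the full control effect; actives lower the fluorescent signal which means gametocytes are killed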); conditions: P. falciparum 3D7 stage III-V gametocytes, alamarBlue, 72 h; max response: stronger effect = lower value
# Procedure, shortened: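 Fluorescence at Ex 525/Em 598 nm, recorded 24 h after alamarBlue addition, reports residual metabolic activity of 3D7 gametocytes (stages III–V) following 72 h compound exposure at 37 °C, 5% CO2.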
# [2] = qHTS profiling for inhibitors of Plasmodium falciparum (3D7) proliferation (AID 743322);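 further: infected erythrocytes exposed to compound for 72 h before lysis; 100% = DMSO vehicle wells and 0% = 0.29 µM artemisinin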; conditions: P. falciparum 3D7 proliferation; at 28.7 µM (top of the series)
# Procedure, shortened: (§1)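 Parasite DNA was quantified by SYBR Green I fluorescence (ex 485, em 535 nm) after overnight lysis in saponin/Triton buffer at room temperature. Cultures at 0.3% parasitemia and 2.5% hematocrit were first exposed to compound for 72 h at 37 C; signals were normalised to artemisinin (0.29 uM) and vehicle wells.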
# [3] = qHTS profiling for inhibitors of Plasmodium falciparum (DD2) proliferation (AID 743323); conditions: lower = more inhibition; at 28.7 µM (top of the series)
# Procedure, shortened: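 Parasite DNA quantified by SYBR Green fluorescence (ex 485, em 535 nm) after saponin/Triton lysis and overnight dark incubation. Cultures: 0.3% parasitemia, 2.5% hematocrit, 72 h, 37 C; data scaled between DMSO and 0.29 uM artemisinin.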
# [4] = qHTS profiling for inhibitors of Plasmodium falciparum (HB3) proliferation (AID 743324; active means well fitted curve in the direction sought with a large enough effect; an effect the other way counts as inactive or inconclusive;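 further: 100% = DMSO vehicle wells and 0% = artemisinin-treated control wells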); conditions: Plasmodium falciparum HB3 blood-stage proliferation; at 28.7 µM (top of the series)
# Procedure, shortened: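 SYBR Green fluorescence (485 ex/535 em) of lysed cultures, incubated overnight at room temperature in the dark, quantifies parasite DNA. Infected erythrocytes at 0.3% parasitemia and 2.5% hematocrit were exposed 72 h; values normalized to DMSO and 0.29 uM artemisinin controls.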
# [5] = qHTS profiling of the MIPE4 collection as inhibitors of Plasmodium falciparum (3D7) proliferation (AID 743344);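 further: scaled between DMSO vehicle wells and 0.29 µM artemisinin as full inhibition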; conditions: P. falciparum 3D7 in erythrocytes, SYBR Green DNA fluorescence, 72 h; at 28.5 µM (top of the series) unless noted
# Procedure, shortened: as §1
# [6] = qHTS profiling of the MIPE4 collection as inhibitors of Plasmodium falciparum (DD2) proliferation (AID 743345); conditions: P. falciparum Dd2 in erythrocytes, SYBR Green DNA, 72 h; at 28.5 µM (top of the series) unless noted
# Procedure, shortened: as §1
# [7] = qHTS profiling of the MIPE4 collection as inhibitors of Plasmodium falciparum (HB3) proliferation (AID 743347);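 further: plate controls were DMSO vehicle wells for no effect and artemisinin wells for full effect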; conditions: P. falciparum HB3 in erythrocytes, SYBR Green DNA, 72 h; at 28.5 µM (top of the series) unless noted
# Procedure, shortened: as §1
# [8] = High-throughput drug toxicity screening in the BPDCN cell line Gen2.2 (AID 1224824); conditions: Gen2.2 BPDCN cells; at 45.8 µM (top of the series) unless noted;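 further: cells exposed to compounds for 48 h before reading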
# Procedure, shortened: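 Gen2.2 cells, 500 per well in phenol red-free RPMI with 10% FBS, exposed to compounds 48 h at 37 C, 5% CO2; viability by CellTiter-Glo luminescence. Percent activity scaled to DMSO (100%) and 9.2 uM bortezomib final (0%).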
# [9] = High-throughput drug toxicity screening in the BPDCN cell line Cal-1 (AID 1224825); conditions: Cal-1 BPDCN cell viability, qHTS; at 45.8 µM (top of the series) unless noted
# Procedure, shortened: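 CellTiter-Glo luminescence after 48 h compound exposure; percent activity scaled with DMSO as 100% and bortezomib (9.2 uM final) as 0%. Cal-1 cells seeded at 500/well in RPMI, 10% FBS, no phenol red.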
# [10] = qHTS profiling of the MIPE4 collection as inhibitors of Plasmodium falciparum (DD2) proliferation (Rep 2) (AID 743346); conditions: P. falciparum Dd2 in erythrocytes, SYBR Green DNA, 72 h; at 28.5 µM (top of the series) unless noted
# Procedure, shortened: as §1
SMILES,Potency [1],remaining parasite growth % (stronger effect = lower value) [2],"activity, percent of control [3]","remaining proliferation (% of control), lower = more inhibition [4]","parasite growth, % of DMSO control [5]","parasite growth remaining, % of DMSO control (lower = more inhibition) [6] [%]","growth, % of control [7]","cell viability, % of control (lower = more cytotoxic) [8]",viability (% of control) [9],"parasite growth, % of control (lower = inhibition) [10]",max response [1]
CC(C)c1ccc(Cn2ccc3c4c(N)nc(NC5CC5)nc4ccc32)cc1,14.8 µM (active),-2.55%,-1.01%,-1.47%,4.63%,6.19,3.42%,3.92%,4.41%,,
CC[C@@H]1C(=O)N(C)c2cnc(Nc3ccc(C(=O)NC4CCN(C)CC4)cc3OC)nc2N1C1CCCC1,2.35 µM (active),0.0061%,0.0959%,-0.331%,4.91%,6.75,6.34%,4.74%,2.57%,17.2%,
CNc1nccc(-c2cccnc2Oc2cc(C(=O)Nc3cccc(C(F)(F)F)c3)ccc2C)n1,,5.98%,13.8%,3.23%,6.2%,31.1,7.15%,13%,15.7%,19.8%,8.44% (inactive)
O=C(C=Cc1cccnc1)NCCCCC1CCN(C(=O)c2ccccc2)CC1,,81.9%,85.9%,46.3%,50.2%,93.7,42%,48%,4.19%,,33.6% (inactive)
Cn1cc(-c2[nH]c3cc(NC(=O)[C@H](N)C4CCCCC4)cc4c3c2C=NNC4=O)cn1,23.5 µM (active),-2.18%,-0.309%,-1.93%,3.34%,5.92,2.91%,28.9%,4.56%,4.04%,
CCCCc1nc2cc(C=CC(=O)NO)ccc2n1CCN(CC)CC,3.72 µM (active),-0.311%,-0.413%,-0.411%,4.71%,7.36,4.84%,53.2%,7.58%,,
Cn1c2cc(S(C)=O)sc2c2cnn(Cc3cccc(N)c3)c(=O)c21 (stereo unspecified),,83.6% and 85.6%,95% and 94.7%,53.2% and 65.3%,190%,,367%,123%,100%,77%,8.65% (inactive)
CC1=C(CO)C(=O)O[C@@H]([C@@H](C)[C@H]2CC[C@H]3[C@@H]4C[C@H]5O[C@]56[C@@H](O)C=CC(=O)[C@]6(C)[C@@H]4CC[C@]23C)C1,0.372 µM (active),-1.7%,-0.497%,-0.146%,6.08%,7.1,3.14%,3.38%,1.9%,,
Cc1cn2c(-c3cn[nH]c3)cnc2c(Nc2ccc(C(=O)N3CCNCC3)cc2F)n1,23.5 µM (active),19.1%,12.6%,11.9%,5.87%,11.4,3.68%,99.1%,28.2%,11.4%,
CC(C)C[C@H](NC(=O)CNC(=O)c1cc(Cl)ccc1Cl)B(O)O,18.7 µM (active),-0.752%,-0.333%,-0.908%,5.16%,,3.75%,2.43%,4.79%,7.79%,
C=C1C(=CC=C2CCCC3(C)[C@@H]([C@H](C)C=CC=CC(O)(CC)CC)CC[C@@H]23)C[C@@H](O)C[C@@H]1O (stereo partly specified),,65.1%,71.5%,20.6%,17.5%,83.6,15%,17.9%,6.44%,,-8.25% (inactive)
CC(C)=CCCC(C)=CCCC(C)=CCSc1ccccc1C(=O)O,,101%,118%,92%,22.6%,,15.5%,9.26%,19%,33.1%,2.41% (inactive)
CNC(=O)c1cc(Oc2ccc(NC(=O)Nc3cc(C(C)(C)C)nn3-c3ccc4ncccc4c3)c(F)c2)ccn1,,26.7%,73.3%,24.1%,5.7%,,9.48%,5.59%,7%,10.2%,-28.6% (inactive)
O=C(O)[C@H](Cc1c[nH]c2ccccc12)N1C(=O)c2ccccc2C1=O,,105%,104%,85.6%,99.6% [at 57.5 µM],,106% [at 57.5 µM],151% [at 92.2 µM],104% [at 92.2 µM],77% [at 57.5 µM],33.4% (inactive)
Nc1nc(Nc2ccc(S(N)(=O)=O)cc2)nn1C(=O)c1c(F)cccc1F,11.8 µM (active),14.8%,9.84%,10.9%,,11.8,9.06%,13.3%,6.01%,14.1%,
O=C(NC1CCNCC1)c1[nH]ncc1NC(=O)c1c(Cl)cccc1Cl,1.32 µM (active) and 2.64 µM (active),5.64% and 1.64%,9.64% and 5.01%,9.9% and 2.81%,10.8%,11.4,8.44%,5.14%,2.11%,22%,
Cc1ccc(C(=O)Nc2ccc(CN3CCN(C)CC3)c(C(F)(F)F)c2)cc1C#Cc1cnc2cccnn12,18.7 µM (active),-1.18%,0.143%,-1.05%,6.07%,,8.37%,10.5%,3.63%,,
CC(=O)OCCN1C(=O)c2c(C)nc3ccc(S(=O)(=O)N4CCOCC4)cc3c2C1=O,,96.2%,97.6%,103%,365%,102,666%,69.9%,47.9%,,15.6% (inactive)
C#Cc1cccc(Nc2ncnc3cc(OC)c(OCCCCCCC(=O)NO)cc23)c1,1.71 µM (active),-1.67%,0.0372%,-0.395%,5.53%,6.37,3.1%,44.2%,3.6%,11.2%,
